Drawing on ChEMBL document CHEMBL2218924, “A broad activity screen in support of a chemogenomic map for kinase signalling research and drug discovery” (Biochem J, 2013), this text covers residual activity for eleven molecules.

In test [1] the target is T1, Testis-specific serine/threonine-protein kinase 2 (Homo sapiens) (UniProt Q96PF2).
T1 sequence (whole entry): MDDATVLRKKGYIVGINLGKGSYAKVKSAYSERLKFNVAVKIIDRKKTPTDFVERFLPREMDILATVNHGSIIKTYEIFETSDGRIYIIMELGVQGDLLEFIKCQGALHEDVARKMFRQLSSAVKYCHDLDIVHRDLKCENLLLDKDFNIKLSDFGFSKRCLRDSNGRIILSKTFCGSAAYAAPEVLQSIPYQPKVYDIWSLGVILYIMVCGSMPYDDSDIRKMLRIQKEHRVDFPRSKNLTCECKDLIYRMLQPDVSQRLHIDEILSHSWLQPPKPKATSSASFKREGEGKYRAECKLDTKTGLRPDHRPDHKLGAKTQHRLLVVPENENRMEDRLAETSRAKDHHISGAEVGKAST
The conditions noted are these: at 1 µM.

Test [2] deals with T2, Tyrosine-protein kinase Mer (Homo sapiens) (UniProt Q12866).
T2 sequence (whole entry): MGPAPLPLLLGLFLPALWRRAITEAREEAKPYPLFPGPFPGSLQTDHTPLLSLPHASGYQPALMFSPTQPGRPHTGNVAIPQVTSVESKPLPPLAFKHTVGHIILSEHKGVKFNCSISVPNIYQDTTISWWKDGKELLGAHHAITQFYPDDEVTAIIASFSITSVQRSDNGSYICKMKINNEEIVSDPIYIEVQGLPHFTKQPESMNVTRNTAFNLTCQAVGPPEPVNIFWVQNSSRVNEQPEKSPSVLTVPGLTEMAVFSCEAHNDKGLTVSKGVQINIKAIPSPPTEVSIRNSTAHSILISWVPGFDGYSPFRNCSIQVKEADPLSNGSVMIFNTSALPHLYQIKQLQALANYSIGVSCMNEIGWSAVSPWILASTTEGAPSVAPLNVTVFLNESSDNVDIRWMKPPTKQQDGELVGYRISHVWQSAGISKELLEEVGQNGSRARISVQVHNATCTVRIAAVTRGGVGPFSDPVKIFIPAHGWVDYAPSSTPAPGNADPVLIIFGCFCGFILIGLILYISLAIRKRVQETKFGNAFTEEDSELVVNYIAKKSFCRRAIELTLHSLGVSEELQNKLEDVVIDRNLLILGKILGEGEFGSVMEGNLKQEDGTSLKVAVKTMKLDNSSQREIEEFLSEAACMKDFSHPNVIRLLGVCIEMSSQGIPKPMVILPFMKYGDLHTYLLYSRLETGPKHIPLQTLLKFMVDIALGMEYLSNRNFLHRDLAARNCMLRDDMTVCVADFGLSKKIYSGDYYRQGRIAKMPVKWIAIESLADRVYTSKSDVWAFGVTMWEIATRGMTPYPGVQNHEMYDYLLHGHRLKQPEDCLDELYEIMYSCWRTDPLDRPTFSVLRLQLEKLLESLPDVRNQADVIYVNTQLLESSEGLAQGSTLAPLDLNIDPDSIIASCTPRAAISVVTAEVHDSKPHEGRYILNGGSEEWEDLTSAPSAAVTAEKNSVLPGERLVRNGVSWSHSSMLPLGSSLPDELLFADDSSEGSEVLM
Conditions: at 1 µM.

Test [3] concerns the target T2, Tyrosine-protein kinase Mer (Homo sapiens). Conditions: at 10 µM.
Test [4] deals with Hepatocyte growth factor receptor (Homo sapiens) (UniProt P08581). The conditions noted are these: at 1 µM.
Chain of Hepatocyte growth factor receptor (Homo sapiens) (P08581 whole entry): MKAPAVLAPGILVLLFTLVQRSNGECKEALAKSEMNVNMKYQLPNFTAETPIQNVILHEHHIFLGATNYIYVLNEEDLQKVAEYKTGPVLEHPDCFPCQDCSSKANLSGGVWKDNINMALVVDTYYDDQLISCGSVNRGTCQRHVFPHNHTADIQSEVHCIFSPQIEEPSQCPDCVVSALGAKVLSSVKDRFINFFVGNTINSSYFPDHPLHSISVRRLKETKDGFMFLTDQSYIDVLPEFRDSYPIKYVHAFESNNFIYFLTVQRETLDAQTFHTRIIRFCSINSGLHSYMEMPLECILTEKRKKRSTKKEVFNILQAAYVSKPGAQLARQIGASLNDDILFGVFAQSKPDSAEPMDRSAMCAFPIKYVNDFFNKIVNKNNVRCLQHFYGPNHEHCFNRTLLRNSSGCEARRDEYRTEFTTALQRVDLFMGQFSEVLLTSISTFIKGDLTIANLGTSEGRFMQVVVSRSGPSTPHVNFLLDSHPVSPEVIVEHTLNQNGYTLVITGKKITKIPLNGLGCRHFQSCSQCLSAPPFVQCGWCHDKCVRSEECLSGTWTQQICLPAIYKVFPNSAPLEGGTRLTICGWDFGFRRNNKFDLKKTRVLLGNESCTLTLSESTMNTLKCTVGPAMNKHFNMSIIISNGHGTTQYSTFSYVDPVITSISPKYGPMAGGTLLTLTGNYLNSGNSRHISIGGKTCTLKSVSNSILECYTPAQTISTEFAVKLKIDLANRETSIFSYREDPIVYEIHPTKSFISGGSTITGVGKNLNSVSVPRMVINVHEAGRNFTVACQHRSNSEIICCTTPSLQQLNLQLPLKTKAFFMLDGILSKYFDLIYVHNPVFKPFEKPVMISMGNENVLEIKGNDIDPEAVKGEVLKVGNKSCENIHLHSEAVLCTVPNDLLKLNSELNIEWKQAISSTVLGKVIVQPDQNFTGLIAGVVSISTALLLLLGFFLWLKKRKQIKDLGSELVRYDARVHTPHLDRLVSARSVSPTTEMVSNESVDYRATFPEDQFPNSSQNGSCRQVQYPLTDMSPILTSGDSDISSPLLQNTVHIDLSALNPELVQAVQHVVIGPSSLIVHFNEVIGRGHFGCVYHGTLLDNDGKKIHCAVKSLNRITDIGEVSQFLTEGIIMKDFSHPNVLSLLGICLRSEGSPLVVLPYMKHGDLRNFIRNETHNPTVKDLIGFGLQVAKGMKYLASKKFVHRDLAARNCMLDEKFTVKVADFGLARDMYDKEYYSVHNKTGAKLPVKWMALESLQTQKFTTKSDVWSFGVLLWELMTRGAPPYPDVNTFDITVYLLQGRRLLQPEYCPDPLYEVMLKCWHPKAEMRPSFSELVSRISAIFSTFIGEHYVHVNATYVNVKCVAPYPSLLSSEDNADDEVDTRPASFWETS
Test [5] shares this target. The conditions noted are these: at 10 µM.
In test [6] the target is MAP kinase-interacting serine/threonine-protein kinase 2 (Homo sapiens) (UniProt Q9HBH9). The conditions noted are these: at 1 µM.
Chain of MAP kinase-interacting serine/threonine-protein kinase 2 (Homo sapiens) (Q9HBH9 whole entry, looked up): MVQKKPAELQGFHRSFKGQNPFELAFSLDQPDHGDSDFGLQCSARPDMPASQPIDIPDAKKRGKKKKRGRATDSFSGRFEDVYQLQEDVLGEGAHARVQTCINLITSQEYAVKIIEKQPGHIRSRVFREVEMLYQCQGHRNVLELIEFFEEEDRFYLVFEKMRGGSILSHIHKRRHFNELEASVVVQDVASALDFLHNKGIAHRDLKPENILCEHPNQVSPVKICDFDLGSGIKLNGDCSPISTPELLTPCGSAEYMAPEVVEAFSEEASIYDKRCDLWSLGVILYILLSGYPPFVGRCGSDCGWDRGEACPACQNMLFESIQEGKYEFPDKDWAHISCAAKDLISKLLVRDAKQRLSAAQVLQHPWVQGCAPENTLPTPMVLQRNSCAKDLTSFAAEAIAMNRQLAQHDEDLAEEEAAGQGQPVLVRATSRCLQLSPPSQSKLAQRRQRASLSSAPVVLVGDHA
Test [7] has the same target. The conditions noted are these: at 10 µM.
The target in test [8] is T3, Muscle, skeletal receptor tyrosine-protein kinase (Homo sapiens) (UniProt O15146).
T3 sequence (whole entry): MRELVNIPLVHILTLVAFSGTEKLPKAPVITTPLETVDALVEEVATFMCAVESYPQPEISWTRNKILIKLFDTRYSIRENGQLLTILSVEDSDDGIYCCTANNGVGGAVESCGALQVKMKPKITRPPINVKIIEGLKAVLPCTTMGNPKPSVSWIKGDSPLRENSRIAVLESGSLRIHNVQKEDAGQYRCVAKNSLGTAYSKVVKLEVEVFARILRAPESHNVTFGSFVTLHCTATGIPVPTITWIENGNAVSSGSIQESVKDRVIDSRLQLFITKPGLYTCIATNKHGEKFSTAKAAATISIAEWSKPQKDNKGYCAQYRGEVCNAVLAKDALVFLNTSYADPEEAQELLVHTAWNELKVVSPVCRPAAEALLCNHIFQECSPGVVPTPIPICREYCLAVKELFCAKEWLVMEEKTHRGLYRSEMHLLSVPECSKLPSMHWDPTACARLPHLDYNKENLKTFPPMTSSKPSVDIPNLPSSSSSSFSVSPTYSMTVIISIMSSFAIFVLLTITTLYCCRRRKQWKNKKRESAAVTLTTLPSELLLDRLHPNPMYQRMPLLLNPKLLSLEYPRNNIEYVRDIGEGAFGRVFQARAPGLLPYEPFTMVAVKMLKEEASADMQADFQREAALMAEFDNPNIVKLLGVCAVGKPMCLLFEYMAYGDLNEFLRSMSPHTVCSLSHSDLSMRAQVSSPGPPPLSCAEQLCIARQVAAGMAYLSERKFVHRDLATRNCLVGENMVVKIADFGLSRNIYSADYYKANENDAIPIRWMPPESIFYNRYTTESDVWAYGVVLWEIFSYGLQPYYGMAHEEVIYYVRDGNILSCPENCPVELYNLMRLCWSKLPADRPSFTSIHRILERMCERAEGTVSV
Conditions: at 1 µM.

Test [9] deals with T3, Muscle, skeletal receptor tyrosine-protein kinase (Homo sapiens). The conditions noted are these: at 10 µM.
Test [10] deals with T4, Serine/threonine-protein kinase Nek11 (Homo sapiens) (UniProt Q8NG66).
T4 sequence (whole entry): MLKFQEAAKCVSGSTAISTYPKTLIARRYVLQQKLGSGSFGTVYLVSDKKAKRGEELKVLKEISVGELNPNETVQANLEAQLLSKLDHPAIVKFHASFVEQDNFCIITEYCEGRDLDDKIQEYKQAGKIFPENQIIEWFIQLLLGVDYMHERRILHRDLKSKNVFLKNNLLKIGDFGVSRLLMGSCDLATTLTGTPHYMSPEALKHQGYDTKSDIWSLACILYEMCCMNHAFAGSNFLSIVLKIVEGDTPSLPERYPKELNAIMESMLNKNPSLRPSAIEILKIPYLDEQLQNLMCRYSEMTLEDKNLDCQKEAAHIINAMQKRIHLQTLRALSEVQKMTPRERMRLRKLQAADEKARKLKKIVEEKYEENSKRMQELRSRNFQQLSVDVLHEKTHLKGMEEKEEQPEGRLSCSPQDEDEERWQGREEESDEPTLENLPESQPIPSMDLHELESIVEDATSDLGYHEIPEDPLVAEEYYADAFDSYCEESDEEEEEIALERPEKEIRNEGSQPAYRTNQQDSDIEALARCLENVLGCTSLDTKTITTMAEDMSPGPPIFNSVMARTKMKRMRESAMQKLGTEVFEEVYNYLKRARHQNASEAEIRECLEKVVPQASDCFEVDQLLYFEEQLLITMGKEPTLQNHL
Conditions: at 1 µM.

For test [11], the target named is T4, Serine/threonine-protein kinase Nek11 (Homo sapiens). Conditions: at 10 µM.
For test [12], the target named is T5, Serine/threonine-protein kinase Nek2 (Homo sapiens) (UniProt P51955).
T5 sequence (whole entry): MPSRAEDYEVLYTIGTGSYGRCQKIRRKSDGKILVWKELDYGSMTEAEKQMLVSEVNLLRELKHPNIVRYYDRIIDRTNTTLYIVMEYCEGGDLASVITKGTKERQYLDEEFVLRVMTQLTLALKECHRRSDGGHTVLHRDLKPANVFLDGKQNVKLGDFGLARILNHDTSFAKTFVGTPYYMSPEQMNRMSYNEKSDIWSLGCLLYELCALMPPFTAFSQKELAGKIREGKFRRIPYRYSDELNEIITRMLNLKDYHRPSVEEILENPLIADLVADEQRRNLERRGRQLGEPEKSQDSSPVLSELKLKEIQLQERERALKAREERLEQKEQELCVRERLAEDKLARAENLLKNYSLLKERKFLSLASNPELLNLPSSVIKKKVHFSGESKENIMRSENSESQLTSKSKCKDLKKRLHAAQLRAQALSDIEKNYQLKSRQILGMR
Conditions: at 1 µM.

In test [13] the target is T5, Serine/threonine-protein kinase Nek2 (Homo sapiens). The conditions noted are these: at 10 µM.
Test [14] concerns the target T6, Serine/threonine-protein kinase Nek3 (Homo sapiens) (UniProt P51956).
T6 sequence (whole entry): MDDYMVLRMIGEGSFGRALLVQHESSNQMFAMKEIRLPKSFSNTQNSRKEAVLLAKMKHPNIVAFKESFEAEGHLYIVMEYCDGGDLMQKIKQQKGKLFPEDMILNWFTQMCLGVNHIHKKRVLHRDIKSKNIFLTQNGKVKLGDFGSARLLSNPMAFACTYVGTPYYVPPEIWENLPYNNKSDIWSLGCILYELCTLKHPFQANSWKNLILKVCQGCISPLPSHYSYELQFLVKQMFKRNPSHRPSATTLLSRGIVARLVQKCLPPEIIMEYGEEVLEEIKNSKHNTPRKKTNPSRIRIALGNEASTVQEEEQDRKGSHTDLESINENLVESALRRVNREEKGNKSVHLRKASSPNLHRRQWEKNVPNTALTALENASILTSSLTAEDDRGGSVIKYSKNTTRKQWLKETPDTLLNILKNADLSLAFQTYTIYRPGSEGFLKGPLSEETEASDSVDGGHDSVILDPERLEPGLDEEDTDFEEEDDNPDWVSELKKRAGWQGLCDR
The conditions noted are these: at 1 µM.

In test [15] the target is T6, Serine/threonine-protein kinase Nek3 (Homo sapiens). The conditions noted are these: at 10 µM.
Test [16] deals with Serine/threonine-protein kinase tousled-like 2 (Homo sapiens) (UniProt Q86UE8). Conditions: at 1 µM.
Chain of Serine/threonine-protein kinase tousled-like 2 (Homo sapiens) (Q86UE8 whole entry, looked up): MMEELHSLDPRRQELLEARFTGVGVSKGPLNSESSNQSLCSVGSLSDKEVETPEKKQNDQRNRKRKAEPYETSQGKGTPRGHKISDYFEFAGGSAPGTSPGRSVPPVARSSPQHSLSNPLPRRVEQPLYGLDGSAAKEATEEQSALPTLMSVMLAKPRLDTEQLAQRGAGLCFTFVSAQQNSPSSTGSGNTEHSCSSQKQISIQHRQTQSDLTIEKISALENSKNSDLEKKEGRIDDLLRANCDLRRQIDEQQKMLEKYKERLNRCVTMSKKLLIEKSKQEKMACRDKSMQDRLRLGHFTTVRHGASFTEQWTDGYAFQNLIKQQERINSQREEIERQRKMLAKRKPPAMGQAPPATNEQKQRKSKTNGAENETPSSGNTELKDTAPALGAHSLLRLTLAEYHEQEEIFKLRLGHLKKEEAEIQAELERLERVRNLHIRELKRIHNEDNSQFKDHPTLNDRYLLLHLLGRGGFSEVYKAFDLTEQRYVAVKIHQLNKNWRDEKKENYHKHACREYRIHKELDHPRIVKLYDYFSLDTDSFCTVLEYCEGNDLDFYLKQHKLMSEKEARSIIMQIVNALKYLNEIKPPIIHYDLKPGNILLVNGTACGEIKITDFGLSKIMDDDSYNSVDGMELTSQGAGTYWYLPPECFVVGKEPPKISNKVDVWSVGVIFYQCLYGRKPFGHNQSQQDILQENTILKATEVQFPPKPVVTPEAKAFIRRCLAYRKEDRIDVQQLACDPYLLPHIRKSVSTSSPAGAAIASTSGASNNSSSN
For test [17] the target is unchanged. Conditions: at 10 µM.
In test [18] the target is T7, Testis-specific serine/threonine-protein kinase 1 (Homo sapiens) (UniProt Q9BXA7).
T7 sequence (whole entry): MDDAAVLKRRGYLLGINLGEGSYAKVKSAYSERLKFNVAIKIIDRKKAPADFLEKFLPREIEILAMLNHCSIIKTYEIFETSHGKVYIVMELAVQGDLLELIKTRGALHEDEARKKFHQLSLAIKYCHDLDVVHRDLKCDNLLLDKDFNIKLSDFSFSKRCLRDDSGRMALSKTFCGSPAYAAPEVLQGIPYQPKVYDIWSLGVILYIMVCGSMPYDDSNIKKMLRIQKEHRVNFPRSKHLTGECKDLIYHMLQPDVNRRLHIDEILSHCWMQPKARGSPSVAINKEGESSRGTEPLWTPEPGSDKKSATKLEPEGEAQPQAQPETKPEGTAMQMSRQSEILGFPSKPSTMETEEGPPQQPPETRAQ
Conditions: at 1 µM.

Test [19] addresses T7, Testis-specific serine/threonine-protein kinase 1 (Homo sapiens). Conditions: at 10 µM.
Test [20] concerns the target T1, Testis-specific serine/threonine-protein kinase 2 (Homo sapiens). The conditions noted are these: at 10 µM.

The term residual activity denotes the signal under treatment as a percentage of the control signal. Take `COc1ccc(Cl)cc1NC(=O)Nc1cc(C)nc2ccccc12`: the residual activity in [1] came out at 100%.
Consider `Cc1nc2cc3nc(-c4cccs4)cnc3cc2n1C`, for which, in test [1], the residual activity worked out at 104%.
Regarding `COC(=O)[C@@]1(O)C[C@H]2O[C@]1(C)n1c3ccccc3c3c4c(c5c6ccccc6n2c5c31)C(=O)NC4`, the residual activity in test [2] is 2%; in test [3], 0%; in test [4], 6%; in [5], 13%; in test [6], 0%; in test [7] it was 0%. In addition, the residual activity in [8] was determined as 18%; in test [9] it was 2%; in [10], 34%; in test [11], 9%; in test [12] it was 75%; in test [13] it was 29%. Also, the residual activity in test [14] is 65%; in test [15], 53%; in [16] it was 1%; in test [17], 0%; in [18], -1%; in test [19], 0%. The values for the residual activity in test [1] and in test [20] were 8% and 0%, respectively.
Take `O=C(Nc1cccc(Nc2nccc(Nc3cccc(C(F)(F)F)c3)n2)c1)C1CC1`: the residual activity in test [1] worked out at 86%.
In the case of `Oc1n[nH]c2nnc(-c3c(-c4ccccc4)nn4ccccc34)cc12`, the residual activity in [1] was determined as 95%.
For the molecule `O=C1Nc2ccc3ncsc3c2/C1=C/c1c[nH]cn1`, the residual activity in [2] was 6%; in test [3] it was 2%; in test [4] it was 18%; in test [5], 4%; in test [6], 9%; in test [7], 4%. Moreover, the residual activity in test [8] turned out to be 53%; in [9], 11%; in test [10], 50%; in [11] it was 13%; in [12], 64%; in test [13] it was 39%. Further, the residual activity in [14] was found to be 102%; in test [15], 32%; in test [16], 19%; in test [17], 3%; in [18], 68%; in [19], 31%. In addition, the residual activity in test [1] turned out to be 89%; in test [20], 86%.
As to `CCn1cnc2c(Nc3cccc(Cl)c3)nc(N[C@@H]3CCCC[C@@H]3N)nc21`, the residual activity in test [2] was 8%; in test [3], -1%; in [5] it was 72%; in [6], 97%; in [7] it was 70%; in [8] it was 61%. Besides, the residual activity worked out at 13% in test [9]; 68% in test [10]; 55% in [11]; 98% in [12]; 55% in test [13]; 75% in test [14]. Besides, the residual activity stood at 81% in test [15]; 31% in [16]; 4% in [17]; 79% in [18]; 40% in [19]; 90% in test [1]. For the same molecule, in test [20], the residual activity is 58%.
As to `O=C1NC(=O)c2c1c1c3ccccc3[nH]c1n1cncc21`, the residual activity in test [1] came out at 83%.
Consider `Nc1n[nH]c2nnc(-c3c(-c4ccccc4)nn4ccccc34)cc12`, for which the residual activity in [1] worked out at 104%.
As for `Cc1ccc(NC2=CC(=O)c3sc(C)nc3C2=O)cc1`, the residual activity in test [1] amounted to 93%.
With `C[C@@H](N)[C@H]1CC[C@H](C(=O)Nc2ccncc2)CC1`, in [1], the residual activity stood at 102%.
